According to the supplement of paper PMC7261846:
± gives the uncertainty stated by the source.

System: Candida albicans SNY425 biofilm
Assay: biofilm OD600 with compound plus antifungal (OD600 (absorbance)); higher = more biofilm remaining
[1] = assay detail: disruption of 24-h mature biofilm (compound + antifungal for a second 24 h)
[2] = assay detail: sustained inhibition (compound + antifungal during 90-min adherence and 24-h growth)

| Structure (SMILES) | biofilm OD600 [1] | biofilm OD600 [2] |
| --- | --- | --- |
| Nc1ccc(CC(CC(=O)O)C(=O)O)cc1 [4-Amino-D, L-benzylsuccinic acid] + CC[C@H](C)C[C@H](C)CCCCCCCCC(=O)N[C@H]1C[C@@H](O)[C@@H](NCCN)NC(=O)[C@@H]2[C@@H](O)CCN2C(=O)[C@H]([C@H](O)CCN)NC(=O)[C@H]([C@H](O)[C@@H](O)c2ccc(O)cc2)NC(=O)[C@@H]2C[C@@H](O)CN2C(=O)[C@H]([C@@H](C)O)NC1=O [caspofungin] (first compound 12.5 µM) | 0.295 ± 0.016 | 0.187 ± 0.0071 |
| O=C(O[C@@H]1Cc2c(O)cc(O)cc2O[C@@H]1c1cc(O)c(O)c(O)c1)c1cc(O)c(O)c(O)c1 [Epigallocatechin gallate] + CC[C@H](C)C[C@H](C)CCCCCCCCC(=O)N[C@H]1C[C@@H](O)[C@@H](NCCN)NC(=O)[C@@H]2[C@@H](O)CCN2C(=O)[C@H]([C@H](O)CCN)NC(=O)[C@H]([C@H](O)[C@@H](O)c2ccc(O)cc2)NC(=O)[C@@H]2C[C@@H](O)CN2C(=O)[C@H]([C@@H](C)O)NC1=O [caspofungin] (first compound 12.5 µM) | 0.264 ± 0.016 | 0.211 ± 0.01 |
| CC(C)C[C@H](NC(=O)[C@H]1O[C@@H]1C(=O)O)C(=O)NCCCCN=C(N)N + CC[C@H](C)C[C@H](C)CCCCCCCCC(=O)N[C@H]1C[C@@H](O)[C@@H](NCCN)NC(=O)[C@@H]2[C@@H](O)CCN2C(=O)[C@H]([C@H](O)CCN)NC(=O)[C@H]([C@H](O)[C@@H](O)c2ccc(O)cc2)NC(=O)[C@@H]2C[C@@H](O)CN2C(=O)[C@H]([C@@H](C)O)NC1=O [caspofungin] (first compound 12.5 µM) | 0.261 ± 0.01 | 0.18 ± 0.008 |
| CSCCC(C=O)NC(=O)C(CC(C)C)NC(=O)[C@H](CC(C)C)NC(C)=O (stereo not given in full) [Calpain Inhibitor II (ALLM)] + C[C@@H]1[C@H](O)[C@@H](C)/C=C/C=C/C=C/C=C/C=C/C=C/C=C/[C@H](O[C@@H]2O[C@H](C)[C@@H](O)[C@H](N)[C@@H]2O)C[C@@H]2O[C@](O)(C[C@@H](O)C[C@@H](O)[C@H](O)CC[C@@H](O)C[C@@H](O)CC(=O)O[C@H]1C)C[C@H](O)[C@H]2C(=O)O [amphotericin B] (first compound 12.5 µM) | 0.247 ± 0.0052 | 0.193 ± 0.0094 |
| NC(=O)c1cccc(-c2cccc(OC(=O)NC3CCCCC3)c2)c1 + OC(Cn1cncn1)(Cn1cncn1)c1ccc(F)cc1F [fluconazole] (first compound 12.5 µM) | 0.283 ± 0.0052 | 0.118 ± 0.0073 |
